# From PubChem BioAssay (NCATS)
# “And” between values parts separate entries of the source, which are not always exact repeats. Equal entries are not always repeated. Records with an inconclusive call do not appear. A call without a number means that no potency is given here. The source holds several records for some structures; these can differ, active in one and inactive in another. The source made the active and inactive calls. The call rests on the fitted dose curve; in most records, active means well fitted curve in the direction sought with a large enough effect; inconclusive means small, poorly fitted or top-dose-only effect, or another doubt; inactive means no such curve, though single readings can be large; an effect the other way counts as inactive or inconclusive.
# Key:
# MKL-1 = experiment: qHTS assay to identify novel small-molecules to repurpose for Merkel cell carcinoma treatment (AID 1296009); conditions: MCC and control cell lines, CellTiter-Glo viability, 72 h; series mostly up to 46 µM; further: nearly all actives have a fitted effect of over 60% in size; further: potency means the concentration at half of the fitted maximal effect
# In short: (§1)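 Cell viability, measured as CellTiter-Glo luminescence, was normalized between DMSO and no-cell wells. The cells had been exposed to 8- or 11-point compound dilutions for 72 hr at 37 degree celsius.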
# MKL-2 = experiment: as above; conditions: MCC and control cell lines, CellTiter-Glo viability, 72 h; series mostly up to 46 µM
# In short: as §1
# UISO = experiment: as above; conditions: MCC and control cell lines, CellTiter-Glo viability, 72 h; series mostly up to 46 µM
# In short: as §1
# WaGa = experiment: as above; conditions: MCC and control cell lines, CellTiter-Glo viability, 72 h; series mostly up to 46 µM
# In short: as §1
# C33A = experiment: Primary qHTS to identify gynecologic anti-cancer compounds using libraries of approved drugs and bioactive compounds (AID 1345084); conditions: Gynecologic cancer cell panel viability, ATPlite luminescence, 48 h; series mostly up to 57.5 µM; further: nearly all actives have a fitted effect of over 55% in size; further: potency means the concentration at half of the fitted maximal effect
# In short: (§2)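 Five-point cytotoxicity, 48 h drug exposure at 37 C, 5% CO2, on cells seeded 16 h beforehand. ATP content read by ATPlite luminescence.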
# CASKI = experiment: as above; conditions: Gynecologic cancer cell panel viability, ATPlite luminescence, 48 h; series mostly up to 57.5 µM
# In short: as §2
# HeLa = experiment: as above; conditions: Gynecologic cancer cell panel viability, ATPlite luminescence, 48 h; series mostly up to 57.5 µM
# In short: as §2
# Hek293T = experiment: as above; conditions: Gynecologic cancer cell panel viability, ATPlite luminescence, 48 h, control line for the selectivity index; series mostly up to 57.5 µM
# In short: as §2
# JEG-3 = experiment: as above; conditions: Gynecologic cancer cell panel viability, ATPlite luminescence, 48 h; series mostly up to 57.5 µM
# In short: as §2
# PA-1 = experiment: as above; conditions: Gynecologic cancer cell panel viability, ATPlite luminescence, 48 h; series mostly up to 57.5 µM
# In short: as §2
# Tov-21-G = experiment: as above; conditions: Gynecologic cancer cell panel viability, ATPlite luminescence, 48 h; series mostly up to 57.5 µM
# In short: as §2
# Tov112D = experiment: as above; conditions: Gynecologic cancer cell panel viability, ATPlite luminescence, 48 h; series mostly up to 57.5 µM
# In short: as §2
# astro = experiment: Drug repurposing screens with cells derived from glioblastoma tumor samples (AID 1345199); conditions: viability, ATP luminescence, 48 h; series mostly up to 45.9 µM; further: nearly all actives have a fitted effect of over 40% in size; further: potency means the concentration at half of the fitted maximal effect
# In short: (§3)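 Primary testing used CD133+ neurospheres from four GBM patients, seven concentrations, 48 h exposure and ATP-based viability; confirmation added three slower-growing patient lines.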
# [1] = qHTS assay to identify inhibitors of the type 1 interferon - major histocompatibility complex class I in skeletal muscle: Counter screen cell viability and HiBit confirmation (AID 1347412); conditions: iHSKM muscle cells + IFN-b, HiBiT or CellTiter-Glo, 24 h; Potency: HiBiT; Viability, at 45.9 µM (top of the series); further: nearly all actives have a fitted effect of over 60% in size
# In short: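 After 24 h with human IFN-beta (4 ng/ml) and compound titrations (top 46 uM final, 1:3, 12 points), HLA-B HiBit myoblasts were lysed for either Nano-Glo HiBiT luminescence or CellTiter Glo viability on paired plates.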
# Es-2 = experiment: Primary qHTS to identify gynecologic anti-cancer compounds using libraries of approved drugs and bioactive compounds (AID 1345084); conditions: Gynecologic cancer cell panel viability, ATPlite luminescence, 48 h; series mostly up to 57.5 µM; further: nearly all actives have a fitted effect of over 55% in size; further: potency means the concentration at half of the fitted maximal effect
# In short: as §2
# [2] = Drug repurposing screens with cells derived from glioblastoma tumor samples (AID 1345199); conditions: GBM patient neurospheres viability, ATP luminescence, 48 h; further: nearly all actives have a fitted effect of over 40% in size; further: potency means the concentration at half of the fitted maximal effect
# In short: as §3
# OV90 = experiment: Primary qHTS to identify gynecologic anti-cancer compounds using libraries of approved drugs and bioactive compounds (AID 1345084); conditions: Gynecologic cancer cell panel viability, ATPlite luminescence, 48 h; series mostly up to 57.5 µM; further: nearly all actives have a fitted effect of over 55% in size; further: potency means the concentration at half of the fitted maximal effect
# In short: as §2
# SKOV3 = experiment: as above; conditions: Gynecologic cancer cell panel viability, ATPlite luminescence, 48 h; series mostly up to 57.5 µM
# In short: as §2
# [3] = at 46.1 µM (top of the series), tumour line C
compound,measurement,setting,value
Fc1ccc([C@@H]2CCNC[C@H]2COc2ccc3c(c2)OCO3)cc1,Potency,MKL-1,inactive
same,Potency,MKL-2,inactive
same,Potency,UISO,inactive
same,Potency,WaGa,inactive
same,Potency,C33A,inactive
same,Potency,CASKI,inactive
same,Potency,HeLa,inactive
same,Potency,Hek293T,inactive
same,Potency,JEG-3,inactive
same,Potency,PA-1,inactive
same,Potency,Tov-21-G,inactive
same,Potency,Tov112D,inactive
same,Potency,astro,22.4 µM (active)
same,Potency,[1],inactive
CN1CCN2c3ccccc3Cc3ccccc3C2C1 (stereo not drawn),Potency,Es-2,inactive
same,Potency,HeLa,inactive
same,Potency,JEG-3,inactive
same,"activity, negative = cell killing",[2]; [3],-2.24% (inactive)
same,Potency,[2]; tumour line A,11.2 µM (active)
same,Potency,[2]; tumour line D,20 µM (active)
same,Potency,astro,20 µM (active)
CCCCc1oc2ccccc2c1C(=O)c1cc(I)c(OCCN(CC)CC)c(I)c1,Potency,MKL-2,13.3 µM (active)
same,Potency,UISO,inactive
same,Potency,WaGa,inactive
same,Potency,C33A,inactive
same,Potency,CASKI,inactive
same,Potency,Es-2,inactive
same,Potency,HeLa,inactive
same,Potency,Hek293T,inactive
same,Potency,JEG-3,inactive
same,Potency,OV90,inactive
same,Potency,PA-1,inactive
same,Potency,Tov-21-G,inactive
same,Potency,Tov112D,inactive
same,"activity, negative = cell killing",[2]; [3],2% (inactive)
same,Potency,[2]; tumour line A,7.08 µM (active)
same,Potency,[2]; tumour line B,25.1 µM (active)
same,Potency,[2]; tumour line D,11.2 µM (active)
same,Potency,astro,28.2 µM (active) and 20 µM (active)
CN(C)CCCN1c2ccccc2CCc2ccc(Cl)cc21,Potency,MKL-1,inactive
same,Potency,MKL-2,18.7 µM (active)
same,Potency,WaGa,18.7 µM (active)
same,Potency,C33A,inactive
same,Potency,HeLa,inactive
same,Potency,JEG-3,inactive
same,Potency,PA-1,inactive
same,Potency,Tov-21-G,inactive
same,"activity, negative = cell killing",[2]; [3],-8.66% (inactive)
same,Potency,[2]; tumour line A,5.01 µM (active)
same,Potency,[2]; tumour line B,20 µM (active)
same,Potency,[2]; tumour line D,12.6 µM (active)
CNCCCC12CCC(c3ccccc31)c1ccccc12,Potency,MKL-2,23.5 µM (active)
same,Potency,WaGa,29.9 µM (active) and inactive
same,Potency,HeLa,inactive
same,Potency,Hek293T,inactive
same,Potency,JEG-3,inactive
same,Potency,OV90,17.8 µM (active)
same,Potency,SKOV3,11.2 µM (active)
same,Potency,Tov-21-G,inactive
same,Potency,Tov112D,inactive
same,"activity, negative = cell killing",[2]; [3],31.2% (inactive)
same,Potency,[2]; tumour line A,7.94 µM (active)
same,Potency,[2]; tumour line B,17.8 µM (active)
same,Potency,[2]; tumour line D,22.4 µM (active)
CN(C)c1nc(N(C)C)nc(N(C)C)n1,Potency,MKL-1,inactive
same,Potency,MKL-2,inactive
same,Potency,UISO,inactive
same,Potency,WaGa,inactive
same,Potency,C33A,inactive
same,Potency,CASKI,inactive
same,Potency,Es-2,inactive
same,Potency,HeLa,inactive
same,Potency,Hek293T,inactive
same,Potency,JEG-3,inactive
same,Potency,OV90,inactive
same,Potency,PA-1,inactive
same,Potency,Tov-21-G,inactive
same,Potency,Tov112D,inactive
same,"activity, negative = cell killing","[2]; at 20 µM (top of the series), tumour line C",0.771% (inactive)
same,"activity, negative = cell killing","[2]; at 21.2 µM (top of the series), tumour line B",-14% (inactive)
same,"activity, negative = cell killing","[2]; at 21.2 µM (top of the series), tumour line D",-14.3% (inactive)
same,"activity, negative = cell killing","[2]; at 21.3 µM (top of the series), tumour line A",-32% (inactive)
same,Potency,astro,inactive
COc1cc2nc(N3CCN(C(=O)c4ccco4)CC3)nc(N)c2cc1OC,Potency,MKL-1,29.6 µM (active)
same,Potency,MKL-2,16.6 µM (active)
same,Potency,WaGa,20.9 µM (active)
same,Potency,C33A,inactive
same,Potency,CASKI,inactive
same,Potency,HeLa,inactive
same,Potency,Tov112D,inactive
same,Potency,astro,25.1 µM (active)
O=C(Nc1ccc([N+](=O)[O-])cc1Cl)c1cc(Cl)ccc1O,Potency,UISO,3.26 µM (active)
same,Potency,WaGa,4.61 µM (active)
same,Potency,C33A,2.51 µM (active)
same,Potency,CASKI,6.31 µM (active)
same,Potency,Es-2,2.51 µM (active)
same,Potency,HeLa,1.26 µM (active)
same,Potency,Hek293T,1.78 µM (active)
same,Potency,JEG-3,2.82 µM (active)
same,Potency,OV90,inactive
same,Potency,PA-1,2 µM (active)
same,Potency,SKOV3,3.98 µM (active)
same,Potency,Tov-21-G,3.55 µM (active)
same,Potency,Tov112D,2 µM (active)
same,Potency,astro,0.282 µM (active)
COc1ccccc1N1CCN(CC(O)COc2cccc3ccccc23)CC1 (stereo not drawn),Potency,MKL-1,inactive
same,Potency,MKL-2,inactive
same,Potency,UISO,inactive
same,Potency,WaGa,inactive
same,Potency,C33A,8.91 µM (active)
same,Potency,CASKI,14.1 µM (active)
same,Potency,Es-2,25.1 µM (active)
same,Potency,Hek293T,31.6 µM (active)
same,Potency,PA-1,3.55 µM (active)
same,Potency,SKOV3,1.78 µM (active)
same,"activity, negative = cell killing",[2]; [3],-13.1% (inactive)
same,Potency,[2]; tumour line A,12.6 µM (active)
same,Potency,astro,inactive
